21 molecules from PubChem BioAssay can be followed below.

A number with no mark means an inactive call. For part of these data: Results with a measured potency or affinity are listed apart. The source made the active and inactive calls. Unless noted, how the calls were made is not given here.

Experiment [1] can be described thus: antimalarial activity against Dd2 strain (AID 2302;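 active means growth inhibition above 50% at the single 2 µM test dose, taken to imply half-maximal potency below 2 µM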;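 further: 0% = DMSO untreated growth and 100% = chloroquine plus artemisinin killed control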). The note with it: P. falciparum Dd2 in RBCs, LDH growth readout, 72 h; at 2 µM; stronger effect = higher value.
A short description of experiment [2]: HepG2 cytotoxicity, primary screen, cytotoxicity control for P. falciparum antimalarial project, cell-based, ATP luminescence (AID 2303;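 active means inhibition above 50%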;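 further: 0% = DMSO wells and 100% = digitonin-killed cells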). The note with it: HepG2 viability, 24-48 h, at 10 µM, stronger effect = higher value.
Experiment [3] has as its target L-lactate dehydrogenase (Plasmodium falciparum (isolate CDC / Honduras)) (UniProt Q27743). In words: PfLDH activity inhibition – cell lysate, 3D7 strain, counter-screen for P. falciparum growth inhibition project (AID 2304).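 Further: 0% = vehicle and 100% = reference inhibitor.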 The note with it: P. falciparum 3D7 crude extract, LDH APAD/NBT absorbance; at 2 µM; stronger effect = higher value. (In general: A counterscreen serves to expose hits that act by an unwanted route or on another target.)

Experiment [4] can be described thus: inhibition of 3D7 malaria parasite growth – strain 3D7 (AID 2306).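 Further: 0% = DMSO wells and 100% = chloroquine plus artemisinin control wells.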 The conditions noted are these: P. falciparum 3D7 erythrocytic growth, LDH absorbance, 72 h; at 2 µM; stronger effect = higher value.
Experiment [5] concerns the target Calcium-dependent protein kinase 1 (Plasmodium falciparum (isolate 3D7)) (UniProt P62344). In words: PfCDPK1 kinase inhibitors, biochemical, TCAMS library (AID 1159585; cut-off not given, nearly all actives have IC50 up to about 0.98 µM;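 further: inhibitors leave more ATP so luminescence rises with inhibition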). The note with it: recombinant PfCDPK1, Kinase-Glo ATP depletion luminescence.
Experiment [6] has as its target Plasmodium falciparum protein kinase 6 (PK6, PF3D7_1337100) (UniProt Q8IDW1). In words: PfPK6 kinase inhibitors, biochemical, TCAMS library (AID 1159586). The conditions noted are these: recombinant PfPK6, Kinase-Glo ATP depletion luminescence.
Experiment [7] concerns the target Protein kinase 7 (PK7), Plasmodium falciparum 3D7 (PF3D7_0213400) (UniProt Q7YTF7). As to the kind of experiment: inhibition of Plasmodium PK7 catalytic activity – biochemical, TCAMS antimalarial set, Kinase-Glo luminescence (AID 1159587). The conditions noted are these: recombinant PfPK7, Kinase-Glo ATP depletion luminescence. (Kinase-Glo measures the ATP left after a reaction by luminescence.)

For experiment [8], the target named is Calcium-dependent protein kinase 4 (Plasmodium falciparum (isolate 3D7)) (UniProt Q8IBS5). As to the kind of experiment: PfCDPK4 kinase inhibitors, biochemical, TCAMS library (AID 1159588; cut-off not given, nearly all actives have IC50 up to about 0.91 µM). The conditions noted are these: recombinant PfCDPK4, Kinase-Glo ATP depletion luminescence.
Calcium-dependent protein kinase 4 (Plasmodium falciparum (isolate 3D7)), sequence (Q8IBS5 whole entry, looked up): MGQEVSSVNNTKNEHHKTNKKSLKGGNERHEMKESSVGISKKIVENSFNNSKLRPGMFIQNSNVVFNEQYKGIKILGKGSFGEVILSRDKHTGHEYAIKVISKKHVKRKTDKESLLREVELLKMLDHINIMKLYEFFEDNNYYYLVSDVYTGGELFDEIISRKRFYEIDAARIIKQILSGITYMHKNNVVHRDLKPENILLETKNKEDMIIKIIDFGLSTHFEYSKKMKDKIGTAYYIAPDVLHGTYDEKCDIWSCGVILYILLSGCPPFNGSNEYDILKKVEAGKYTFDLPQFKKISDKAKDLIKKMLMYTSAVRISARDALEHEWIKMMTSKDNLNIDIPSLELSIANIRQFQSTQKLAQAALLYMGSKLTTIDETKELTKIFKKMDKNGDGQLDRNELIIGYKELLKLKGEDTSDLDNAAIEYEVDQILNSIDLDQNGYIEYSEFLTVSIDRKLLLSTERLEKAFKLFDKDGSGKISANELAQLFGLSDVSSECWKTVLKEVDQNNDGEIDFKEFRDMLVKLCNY

Calcium-dependent protein kinase 1 (Plasmodium falciparum (isolate 3D7)), sequence (P62344 whole entry, looked up): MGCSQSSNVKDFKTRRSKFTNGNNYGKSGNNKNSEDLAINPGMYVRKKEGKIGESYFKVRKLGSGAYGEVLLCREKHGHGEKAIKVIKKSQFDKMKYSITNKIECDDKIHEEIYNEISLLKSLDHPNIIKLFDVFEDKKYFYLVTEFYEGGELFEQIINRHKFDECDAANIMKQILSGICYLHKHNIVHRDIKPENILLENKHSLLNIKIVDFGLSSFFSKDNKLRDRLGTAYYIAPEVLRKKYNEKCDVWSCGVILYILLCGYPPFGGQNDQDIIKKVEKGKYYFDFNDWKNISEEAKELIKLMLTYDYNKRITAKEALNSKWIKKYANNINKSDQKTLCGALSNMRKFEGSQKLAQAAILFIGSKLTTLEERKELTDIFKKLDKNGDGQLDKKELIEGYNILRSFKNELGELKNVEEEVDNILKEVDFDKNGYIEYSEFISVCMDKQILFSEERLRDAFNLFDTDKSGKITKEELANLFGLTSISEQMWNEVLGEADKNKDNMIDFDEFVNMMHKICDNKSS
L-lactate dehydrogenase (Plasmodium falciparum (isolate CDC / Honduras)), sequence (Q27743 whole entry, looked up): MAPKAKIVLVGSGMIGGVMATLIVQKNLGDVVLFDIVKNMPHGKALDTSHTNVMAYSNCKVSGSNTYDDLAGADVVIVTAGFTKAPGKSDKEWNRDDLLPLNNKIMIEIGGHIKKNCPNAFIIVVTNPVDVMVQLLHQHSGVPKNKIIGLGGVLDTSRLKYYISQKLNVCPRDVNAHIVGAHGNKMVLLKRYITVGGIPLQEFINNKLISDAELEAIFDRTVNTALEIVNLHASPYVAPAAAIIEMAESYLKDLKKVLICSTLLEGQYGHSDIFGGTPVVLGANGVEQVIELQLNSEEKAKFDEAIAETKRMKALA
Protein kinase 7 (PK7), Plasmodium falciparum 3D7 (PF3D7_0213400), sequence (Q7YTF7 1-343): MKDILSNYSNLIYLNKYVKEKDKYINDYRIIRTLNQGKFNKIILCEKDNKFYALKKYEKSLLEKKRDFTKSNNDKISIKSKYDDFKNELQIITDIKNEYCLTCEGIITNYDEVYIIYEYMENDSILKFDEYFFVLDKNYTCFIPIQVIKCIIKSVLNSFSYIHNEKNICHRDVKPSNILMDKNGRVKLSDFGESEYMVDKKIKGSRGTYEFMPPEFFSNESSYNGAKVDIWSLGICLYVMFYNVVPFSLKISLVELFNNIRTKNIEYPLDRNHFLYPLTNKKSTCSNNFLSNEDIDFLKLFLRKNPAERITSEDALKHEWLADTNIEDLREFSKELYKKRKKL
Plasmodium falciparum protein kinase 6 (PK6, PF3D7_1337100), sequence (Q8IDW1 1-305): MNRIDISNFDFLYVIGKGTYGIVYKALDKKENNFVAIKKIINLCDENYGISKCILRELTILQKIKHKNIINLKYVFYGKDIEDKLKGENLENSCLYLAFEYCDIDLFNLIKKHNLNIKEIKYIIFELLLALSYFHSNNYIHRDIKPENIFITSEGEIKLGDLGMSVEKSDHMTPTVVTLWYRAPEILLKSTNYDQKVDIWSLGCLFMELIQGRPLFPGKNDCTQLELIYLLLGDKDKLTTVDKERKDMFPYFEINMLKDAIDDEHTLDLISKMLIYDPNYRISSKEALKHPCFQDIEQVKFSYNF

Regarding `Cc1noc(C)c1-c1cccc(CNCc2ccc(-c3ccc(-c4nc5ccc(F)cc5[nH]4)cc3)cc2)c1`, the growth inhibition is 92% (active) in experiment [1] and 102% (active) in experiment [4]. Also, the inhibition (as a rule, the change of the read-out against control, counted positive when it falls) in experiment [2] was 23%; in experiment [3] it was 4%. The result in experiment [5], in experiment [6], in experiment [7] and in experiment [8] was inactive.
Regarding `OCC1CCN(Cc2ccc(-c3cccc(-c4nc5ccccc5[nH]4)c3)cc2)CC1`, the growth inhibition in experiment [1] was 6%; in experiment [4], 101% (active). Further, the inhibition in experiment [2] is 21%; in experiment [3], -1%. Also, the result in experiment [5], in experiment [6], in experiment [7] and in experiment [8] was inactive.
As for `N#Cc1ccc(C=Cc2nccc3c2[nH]c2ccccc23)cc1`, the growth inhibition in experiment [1] is 28%; in experiment [4] it was 97% (active). The inhibition in experiment [2] is 33%; in experiment [3] it was 0%. Also, the outcome in experiment [5], in experiment [6], in experiment [7] and in experiment [8] was inactive.
On to `COc1ccc(N2CCN(CCCCNC(=O)c3ccc(NC(=O)c4cc(Cl)cc(Cl)c4)cc3)CC2)c(OC)c1`, for which the growth inhibition in experiment [1] was 84% (active); in experiment [4], 100% (active). Further, the inhibition is 21% in experiment [2] and 2% in experiment [3]. Moreover, the result in experiment [5], in experiment [6], in experiment [7] and in experiment [8] was inactive.
Regarding `Oc1ccccc1Nc1nc(NCc2ccco2)c2ccccc2n1`, the growth inhibition in experiment [1] is 71% (active); in experiment [4], 99% (active). Further, the inhibition is 0% in experiment [2] and 3% in experiment [3]. The outcome in experiment [5], in experiment [6], in experiment [7] and in experiment [8] was inactive.
On to `Nc1cccc(CNCc2cccc(-c3cccc(-c4nc5ccc(F)cc5[nH]4)c3)c2)c1`, for which the results for the growth inhibition in experiment [1] and in experiment [4] were 82% (active) and 102% (active), respectively. In addition, the values for the inhibition in experiment [2] and in experiment [3] were 5% and -4%, respectively. Also, the outcome in experiment [5], in experiment [6], in experiment [7] and in experiment [8] was inactive.
Take `COc1ccc(CN2CCC(CNCCc3ccccc3Oc3ccccc3)CC2)cc1`: the growth inhibition in experiment [1] was 56% (active); in experiment [4], 85% (active). In addition, the inhibition in experiment [2] is 99% (active); in experiment [3] it was 0%. For the same molecule, the outcome in experiment [5], in experiment [6], in experiment [7] and in experiment [8] was inactive.
Regarding `Cc1[nH]nc2ccc(-c3ccc4nccc(N5CCC(N)CC5)c4c3)cc12`, the growth inhibition is 100% (active) in experiment [1] and 101% (active) in experiment [4]. Besides, the inhibition in experiment [2] is 67% (active); in experiment [3], -3%. The result in experiment [5], in experiment [6], in experiment [7] and in experiment [8] was inactive.
Regarding `CC(C)Nc1nc(NCCc2cnc[nH]2)nc(NCc2cccc3ccccc23)n1`, the growth inhibition was 0% in experiment [1] and 90% (active) in experiment [4]. Further, the inhibition is 4% in experiment [2] and 2% in experiment [3]. Also, the result in experiment [5], in experiment [6], in experiment [7] and in experiment [8] was inactive.
Take `Cc1cc(Cl)ccc1NC(=O)NCCCCCN1CCC(c2c[nH]c3ccccc23)CC1`: the growth inhibition in experiment [1] is 8%; in experiment [4], 91% (active). Besides, the inhibition in experiment [2] is 59% (active); in experiment [3] it was 0%. Also, the result in experiment [5], in experiment [6], in experiment [7] and in experiment [8] was inactive.
In the case of `Cc1cc(C)c(C)c(S(=O)(=O)N2CCCCC(c3ccc(F)c(F)c3)=N2)c1C`, the growth inhibition in experiment [1] was 60% (active); in experiment [4], 86% (active). Moreover, the results for the inhibition in experiment [2] and in experiment [3] were 5% and -3%, respectively. Moreover, the outcome in experiment [5], in experiment [6], in experiment [7] and in experiment [8] was inactive.
As for `FC(F)(F)c1cccc(CNC2CCN(CC3CCCCC3)CC2)c1`, the growth inhibition in experiment [1] was 12%; in experiment [4] it was 101% (active). Moreover, the inhibition in experiment [2] and in experiment [3] was 0% in each case. Besides, the result in experiment [5], in experiment [6], in experiment [7] and in experiment [8] was inactive.
For the molecule `COc1ccc(-c2csc(N(CCCN(C)C)C(=O)c3cc4c(C)nn(-c5ccccc5)c4s3)n2)cc1`, the growth inhibition in experiment [1] was 16%; in experiment [4], 102% (active). Also, the inhibition in experiment [2] is 100% (active); in experiment [3], -2%. Moreover, the result in experiment [5], in experiment [6], in experiment [7] and in experiment [8] was inactive.
For `N#Cc1ccc2c(c1)CCN(CCC1CCC(NC(=O)/C=C/c3cc(Br)cs3)CC1)CC2` (stereo not drawn), the values for the growth inhibition in experiment [1] and in experiment [4] were 1% and 93% (active), respectively. The results for the inhibition in experiment [2] and in experiment [3] were 3% and 5%, respectively. In addition, the result in experiment [5], in experiment [6], in experiment [7] and in experiment [8] was inactive.
Consider `c1cc(OCCN2CCCC2)ccc1CNC1CCN(CC2CCCCC2)CC1`, for which the growth inhibition in experiment [1] is 54% (active); in experiment [4] it was 101% (active). The results for the inhibition in experiment [2] and in experiment [3] were 15% and 5%, respectively. The result in experiment [5], in experiment [6], in experiment [7] and in experiment [8] was inactive.
On to `COc1cc(C)ccc1N1CCN(CCCCNC(=O)c2ccc(NC(=O)c3ccc(Cl)cc3)cc2)CC1`, for which the growth inhibition is 31% in experiment [1] and 99% (active) in experiment [4]. The values for the inhibition in experiment [2] and in experiment [3] were 30% and 4%, respectively. For the same molecule, the outcome in experiment [5], in experiment [6], in experiment [7] and in experiment [8] was inactive.
Regarding `COc1ccc(C2CC(=O)C3=C(C2)NC(C)=C(C(=O)OC(C)C)C3c2ccc(O)cc2)cc1OC` (stereo not drawn), the growth inhibition in experiment [1] was 98% (active); in experiment [4], 99% (active). In addition, the inhibition in experiment [2] was -1%; in experiment [3], -3%. Also, the outcome in experiment [5], in experiment [6], in experiment [7] and in experiment [8] was inactive.
On to `Cc1cccc(CNc2nc(C)cc(NCCC(=O)Nc3ccccc3)n2)c1`, for which the growth inhibition in experiment [1] was 54% (active); in experiment [4] it was 101% (active). The inhibition in experiment [2] was 15%; in experiment [3], -3%. The result in experiment [5], in experiment [6], in experiment [7] and in experiment [8] was inactive.
On to `CCNc1cc(C(=O)N[C@@H](Cc2ccccc2)[C@H](O)CNCc2ccc3c(c2)OCCO3)cc(N2CCCCS2(=O)=O)c1`, for which the growth inhibition in experiment [1] is 45%; in experiment [4], 95% (active). The inhibition in experiment [2] and in experiment [3] was -1% throughout. The outcome in experiment [5], in experiment [6], in experiment [7] and in experiment [8] was inactive.
Turning to `COc1cc(CNC[C@@H](O)[C@H](Cc2ccccc2)NC(=O)c2cc(C3CCCC3)cc(N3CCCCS3(=O)=O)c2)cc(OC)c1`, the figures for the growth inhibition in experiment [1] and in experiment [4] were 96% (active) and 98% (active), respectively. Moreover, the results for the inhibition in experiment [2] and in experiment [3] were 16% and 4%, respectively. Moreover, the result in experiment [5], in experiment [6], in experiment [7] and in experiment [8] was inactive.
Turning to `COc1ccc(C(=O)CCC(=O)N(Cc2ccc(-c3ccc(CNCCc4ccccc4)cn3)cc2)C(C)CN(C)C)cc1F` (stereo not drawn), the results for the growth inhibition in experiment [1] and in experiment [4] were 57% (active) and 98% (active), respectively. In addition, the inhibition in experiment [2] is 20%; in experiment [3], -4%. Moreover, the result in experiment [5], in experiment [6], in experiment [7] and in experiment [8] was inactive.
